The text below walks through data of PubChem BioAssay (NCI).

The panel holds about 83,000 compounds, 20% with a hit somewhere; the sample as a whole holds those more often.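 Results are percent growth after 48 hours of single-concentration exposure. 100 means growth as in untreated cells, lower positive values show inhibition; negative values down to -100 show cell death.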 Values without a mark were called inactive. Activity calls are given as the source filed them. How the source made its calls: active means growth percent below 10; inactive means the rest.

Experiment in all cases: NCI-60 one-dose screen, 48 h (100 = growth as untreated, 0 = no growth, -100 = all killed)
Test [1] concerns NCI-H226 lung. Conditions: 10 µM.
Test [2] concerns NCI-H322M lung. Particulars: 10 µM.
Test [3] relates to HOP-62 NSCLC. Conditions: 10 µM.
Test [4] concerns NCI-H460 lung. Conditions: 10 µM.
The subject of test [5] is NCI-H522 lung. Particulars: 10 µM.
Test [6] deals with COLO 205 colon. Particulars: 10 µM.
Test [7] concerns DU-145 prostate. Particulars: 10 µM.
Test [8] has as its system SF-268 CNS. Particulars: 10 µM.
Test [9] relates to SF-295 CNS. Conditions: 10 µM.
In test [10] the test system is SF-539 CNS. Particulars: 10 µM.
Test [11] deals with UACC-257 melanoma. Conditions: 10 µM.
The test system of test [12] is M14 melanoma. Particulars: 10 µM.
For test [13], the system named is HCT-15 colon. Conditions: 10 µM.
In test [14] the test system is HT29 colon. Particulars: 10 µM.
In test [15] the test system is SNB-19 CNS. Particulars: 10 µM.
Test [16] has as its system U251 CNS. Conditions: 10 µM.
The subject of test [17] is SK-MEL-5 melanoma. Particulars: 10 µM.
The test system of test [18] is UACC-62 melanoma. Conditions: 10 µM.
Test [19] has as its system SK-MEL-2 melanoma. Conditions: 10 µM.
The test system of test [20] is HL-60(TB) leukemia. Conditions: 10 µM unless noted.

On to `CCOP(=O)(CC(F)(F)C(F)(F)F)OCC`, for which the growth is -23.5% (active) in test [1]; 100% in test [2]; 90.9% in [3]; 91.6% in test [4]; -77.3% (active) in test [5]; -68% (active) in [6]. Further, the growth was 14.9% in [7]; 80.4% in test [8]; 97.7% in [9]; -48.6% (active) in [10]; -31.4% (active) in [11]; -53.3% (active) in test [12]. In addition, the growth in test [13] was -33.2% (active); in test [14] it was -44.6% (active); in test [15], 95.7%; in test [16], 73.7%; in [17], 78.9%; in test [18], 44.7%. The results for the growth in test [19] and in [20] were 29.5% and 17.2%, respectively.

Turning to `CC(=O)Oc1ccccc1C(=O)NC([Se])=NC1CCCCC1`, the growth in [1] was -21% (active); in test [2], 0.722% (active); in [3], 9.51% (active); in [4], 6.6% (active); in [5], -95.7% (active); in test [6] it was 28.9%. In addition, the growth was 20% in test [7]; 66.1% in [8]; -8.45% (active) in test [9]; -84.7% (active) in test [10]; -1.74% (active) in [11]; 20.7% in [12]. Further, the growth is 3.57% (active) in test [13]; 32.1% in test [14]; 12.3% in [15]; 24.2% in test [16]; -80% (active) in test [17]; -57.5% (active) in test [18]. Besides, the growth in [19] was -43.7% (active); in [20] it was 7.53% (active).

`O=C(/C=C/c1ccc(Cl)cc1Cl)c1nc2ccccc2n1Cc1ccc(F)cc1`: the growth in test [1] is 38.7%; in test [2], 69.7%; in [3], 58.2%; in test [4], 43.8%; in test [5], 76.2%; in [6], 83.6%. The growth in [7] is 55.4%; in test [8], 49.9%; in test [9] it was 60.6%; in [10], 17.9%; in test [11], 66.3%; in test [12], 59.8%. Moreover, the growth was 11.8% in test [13]; 7.3% (active) in test [14]; 57.7% in test [15]; 13.4% in [16]; 74.5% in test [17]; 40.1% in test [18]. Moreover, the growth in test [19] is 94.7%; in test [20] it was 28%.

`C=CC[Se]C(=O)c1cncc(C(=O)[Se]CC=C)c1`: the growth in [1] is -24.6% (active); in test [2], -46.2% (active); in test [3], -60.6% (active); in [4] it was -14% (active); in test [5], -89.5% (active); in [6], -47.3% (active). Besides, the growth in test [7] is 5.92% (active); in test [8], 7.42% (active); in [9] it was -55.8% (active); in test [10], -99.9% (active); in test [11] it was -75% (active); in test [12], -86.7% (active). The growth was -37.4% (active) in [13]; -14.4% (active) in [14]; -97.5% (active) in test [15]; -72.9% (active) in test [16]; -36.3% (active) in test [17]; -62.3% (active) in [18]. The figures for the growth in test [19] and in [20] were -54.1% (active) and -26.2% (active), respectively.

As for `CN(C)CCc1cn(C2CCC2)c2cccc(O)c12`, the growth in [1] is 69.6%; in [2], 91.2%; in test [3], 82.1%; in [4], 70.7%; in test [5] it was 83.6%; in test [6], 81.1%. In addition, the growth in [7] was 91.3%; in [8] it was 81.6%; in test [9], 76.4%; in [10] it was 61.9%; in test [11] it was 41.8%; in [12], 15.9%. Also, the growth is 62.2% in test [13]; 34.9% in test [14]; 87% in test [15]; 65.7% in test [16]; 46.6% in test [17]; 48.9% in [18]. The growth in test [19] is 99.4%; in [20] it was 12.5%.

For the compound `O=C(/C=C/c1ccccc1Cl)c1nc2ccccc2n1Cc1ccc(F)cc1`, the growth is -75.1% (active) in [1]; -42.1% (active) in [2]; -77.5% (active) in test [3]; -54.6% (active) in test [4]; -81.2% (active) in test [5]; -83.5% (active) in test [6]. Besides, the growth in test [7] is -34.8% (active); in test [8], -2.61% (active); in [9], -86.8% (active); in test [10], -94.4% (active); in test [11] it was -61.1% (active); in [12], -79.4% (active). In addition, the growth in [13] was -83.1% (active); in [14], -85.6% (active); in [15], -79.2% (active); in test [16] it was -87.5% (active); in test [17], -86.5% (active); in test [18], -93.2% (active). Besides, the growth in test [19] is -68.5% (active); in test [20], -38.4% (active).

Take `O=C(NCCCCC(c1ccc(F)cc1)c1ccc(F)cc1)Nc1ccc([N+](=O)[O-])c(C(F)(F)F)c1`: the growth in test [1] was 0.603% (active); in test [2] it was 6.54% (active); in [3], -29% (active); in test [4], 7.56% (active); in test [5], -16.9% (active); in [6] it was -100% (active). In addition, the growth in test [7] is 20.9%; in [8] it was 18.5%; in test [9], -4.61% (active); in test [10], -28.2% (active); in test [11] it was -15.7% (active); in [12], -23.1% (active). In addition, the growth in test [13] is 0.604% (active); in test [14], -11% (active); in test [15] it was 17.1%; in test [16], 2.48% (active); in test [17] it was -100% (active); in [18] it was -14.9% (active). Besides, the growth in [19] was -71% (active).

For the compound `O=C(NC([Se])=NC1CCCCC1)c1ccc2c(c1)OCO2`, the growth in test [1] was 85.6%; in test [2], 11.9%; in test [3], 23.3%; in test [4] it was 10.6%; in [5], 42.1%; in test [6], 28.1%. The growth was 49% in test [7]; 122% in test [8]; 6.53% (active) in [9]; 56.9% in [10]; 50.5% in [11]; 60.2% in test [12]. Further, the growth is 47.3% in test [13]; 55.6% in test [14]; 33.3% in test [15]; 27.6% in [16]; 79.3% in test [17]; 76.3% in test [18]. In addition, the growth was 99.6% in [19] and 65.7% in test [20].
